Assay outcomes as filed in PubChem BioAssay.
C diff growth: C. difficile growth inhibitors, primary screen, HTS | Clostridium difficile clinical isolate growth, OD600, 24 h; stronger effect = lower value | growth activity, negative = inhibition, % at 16 µg/mL (by protocol) | 86,000 compounds, 0.25% hits | AID 1259249, 2017;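 active = mean growth activity at or below -80% and every replicate also at or below -80%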
T cruzi growth-1: T. cruzi intracellular proliferation inhibitors, primary screen, cell-based, beta-gal Tulahuen parasites, NIH3T3 host, luminescence. T. cruzi beta-gal in NIH3T3, GalScreen luminescence, 90 h. 77,000 compounds, 5.9% hits. inhibition, % at 8.34 µM. AID 624255, 2012;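 active = mean inhibition above about 93%, with at least 55% of replicates each passing it, limit read from the data, passing the limit was not always enough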
Pf Dd2 growth: P. falciparum Dd2 growth inhibitors, primary screen, SYBR Green fluorescence, single dose replicates; 72 h; stronger effect = lower value; activity change, % at 10 µM; 94,000 compounds, 2.3% hits; AID 1159554, 2015; in the data active = activity change below about -80%
T cruzi growth-2: T. cruzi intracellular proliferation inhibitors, confirmation, cell-based, NIH3T3 host, beta-gal parasite, luminescence, cherry-pick | T. cruzi beta-gal in NIH3T3, GalScreen luminescence, 90 h | AID 651739, 2012 | 5,600 compounds, 72% hits | shares compounds with T cruzi growth-1 | inhibition, % at 8.35 µM;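 active = mean replicate inhibition above about 95% and at least 55% of replicates individually reaching it, limit read from the data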
T cruzi growth-3: inhibitors of intracellular T. cruzi replication, confirmation, NIH3T3 host cells, beta-gal parasites, cherry-pick, set 2; shares compounds with T cruzi growth-1; T. cruzi beta-gal in NIH3T3, GalScreen luminescence, 90 h; inhibition, % at 2.09 µM; 5,600 compounds, 21% hits; AID 651740, 2012;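 active = mean inhibition above about 95%, with at least 55% of replicates also reaching it, limit read from the data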
3T3 cytotox: cytotoxicity in mouse NIH/3T3 fibroblasts, confirmation, cytotoxicity control for T. cruzi proliferation inhibitor project, cell-based, cherry-pick, single point; NIH/3T3 viability, CellTiter-Glo ATP luminescence, 90 h; shares compounds with T cruzi growth-1; cytotoxicity (signal decrease), % at 8.35 µM; AID 651742, 2012; 5,600 compounds, 14% hits;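 active = mean signal decrease across replicates above about 35% based on untreated-well scatter, with enough replicates individually passing, limit read from the data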
3T3 cytotox 2: NIH/3T3 fibroblast cytotoxicity, confirmation, cytotoxicity control, cell-based, cherry-pick, single point, set 2; 5,600 compounds, 56% hits; NIH/3T3 viability, CellTiter-Glo ATP luminescence, 90 h; inhibition, % at 24.9 µM; shares compounds with T cruzi growth-1; AID 651744, 2012;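 active = mean loss of cell viability signal at or above a set limit, and enough replicates individually reaching it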
Large screens that a line does not name were inactive (follow-up assays come after a bar, where shown). Most compounds without a hit are left out; they make up all but 6.7% or so of the library.

COC(=O)C[C@@H]1CC[C@H]2NC[C@H](O)COC[C@@H]2O1	none
N#Cc1cccc(-c2ccc([C@@H]3[C@@H](CO)N4CCCCN(C(=O)Cc5cccnc5)C[C@H]34)cc2)c1	none
COc1ccc(C#Cc2ccc([C@@H]3[C@H]4CN(C(=O)Cc5cccnc5)CCCCN4[C@H]3CO)cc2)cc1	T cruzi growth-1 99 | T cruzi growth-2 104 | T cruzi growth-3 inactive | 3T3 cytotox inactive | 3T3 cytotox 2 106
CCN1[C@@H]2c3ccc(-c4ccc(OC)cc4)c(=O)n3C[C@H]1[C@H](CO)[C@H]2C(=O)OC	none (no result: Pf Dd2 growth)
COc1ccc(C#Cc2ccc([C@H]3[C@@H](CO)N4CCCCN(C(=O)Cc5cccnc5)C[C@H]34)cc2)cc1	T cruzi growth-1 115 | T cruzi growth-2 102 | T cruzi growth-3 inactive | 3T3 cytotox 46 | 3T3 cytotox 2 103
O=C(Cc1cccnc1)N1CCCCN2[C@H](CO)[C@@H](c3ccc(C#CC4(O)CCCC4)cc3)[C@@H]2C1	none
COc1ccc(C#Cc2ccc([C@H]3[C@@H](CO)N4CCCCN(C(=O)Cc5cccnc5)C[C@@H]34)cc2)cc1	T cruzi growth-1 125 | T cruzi growth-2 99 | T cruzi growth-3 103 | 3T3 cytotox 36 | 3T3 cytotox 2 86
O=C(Cc1ccccc1)N1CC2(C1)[C@@H](c1ccccc1)[C@@H](CO)N2Cc1cccc(F)c1	none (no result: T cruzi growth-1)
C/C=C/c1ccc([C@H]2[C@H](CO)N3CCCCN(C(=O)Cc4cccnc4)C[C@@H]23)cc1	none
CCCN1[C@@H]2Cn3c(ccc(-c4ccccc4)c3=O)[C@H]1[C@@H](C(=O)OC)[C@@H]2CO	none
COc1ccc(C#Cc2ccc([C@@H]3[C@@H](CO)N4CCCCN(C(=O)Cc5cccnc5)C[C@@H]34)cc2)cc1	T cruzi growth-1 108 | T cruzi growth-2 113 | T cruzi growth-3 inactive | 3T3 cytotox inactive | 3T3 cytotox 2 103
CCCN1[C@@H]2c3ccc(-c4cccc(OC)c4)c(=O)n3C[C@H]1[C@H](CO)[C@H]2C(=O)OC	none (no result: T cruzi growth-1)
CCCN1[C@@H]2c3ccc(-c4ccc(OC)cc4)c(=O)n3C[C@H]1[C@H](CO)[C@H]2C(=O)OC	none
COc1ccc(C#Cc2ccc([C@H]3[C@H](CO)N4CCCCN(C(=O)Cc5cccnc5)C[C@@H]34)cc2)cc1	T cruzi growth-1 113 | T cruzi growth-2 106 | T cruzi growth-3 102 | 3T3 cytotox 43 | 3T3 cytotox 2 105
COC(=O)[C@H]1[C@H](CO)[C@H]2Cn3c(ccc(-c4ccc(F)cc4)c3=O)[C@@H]1N2Cc1cccnc1	none (no result: Pf Dd2 growth)
CCN1[C@@H]2Cn3c(ccc(-c4cccc(OC)c4)c3=O)[C@H]1[C@@H](C(=O)OC)[C@@H]2CO	none
C/C=C/c1ccc([C@H]2[C@H]3CN(C(=O)Cc4cccnc4)CCCCN3[C@H]2CO)cc1	none
COc1ccc(C#Cc2ccc([C@H]3[C@H]4CN(C(=O)Cc5cccnc5)CCCCN4[C@H]3CO)cc2)cc1	T cruzi growth-1 104 | T cruzi growth-2 104 | T cruzi growth-3 inactive | 3T3 cytotox inactive | 3T3 cytotox 2 99
